The source made the active and inactive calls. Calls come from the whole dose curve; as a rule, active = well fitted activation curve with a large enough effect; inconclusive = small, poorly fitted or top-dose-only effect; inactive = no such curve, though single readings can be large or run the other way.
Assay: Confirmatory qHTS for Identification of Small Molecule Activators of Huntingtin-Antisense Promoter Activity
Details: HEK293 HTT-AS promoter firefly luciferase reporter, 24 h; series mostly up to 57.5 µM
Method in brief: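 HEK293 luciferase reporter cells, 2,500/well, cultured 24 h, then exposed to compounds at up to 57.5 uM final for 24 h at 37C. Firefly luciferase luminescence read; normalized to vehicle (0%) and zero RLU (-100%).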
Potency is the fitted concentration of half-maximal effect.

Potency, active:
Cc1cccc(N2CCN(C(=O)c3ccc(NC(=O)c4nsc5ccccc45)cc3)CC2C)c1 (stereo unspecified) 338 nM

Potency, inactive:
CCN(C(=O)c1cc2c(s1)-c1ccccc1OC2)c1cccc(C(F)(F)F)c1
Fc1ccc(N2CCN(c3ncnc4c3nc3n4CCCCC3)CC2)cc1
CC(=O)N1CCCc2cc(S(=O)(=O)N3CCN(c4ccc(F)cc4)CC3)ccc21
O=C1CSC2(C(=O)N(Cc3cccc(C(F)(F)F)c3)c3ccccc32)N1c1ccc(F)c(F)c1 (stereo unspecified)
COc1cc(OC)c(OC)cc1CN1CCc2nc(N3CCN(c4ncccn4)CC3)ncc2C1
CCCS(=O)(=O)NCCc1sc2nc(-c3ccc(Cl)cc3)nn2c1C
COc1cccc(N2CCN(C(=O)c3cccc(-n4c(C)nc5cccnc54)c3)CC2)c1
Cc1ccc(-c2[nH]c3ccccc3c2SCCNC(=O)c2ccc(S(=O)(=O)N(C)C)cc2)cc1
CCCNc1nc(NCc2ccccc2OC)c2cnn(C)c2n1
COc1ccc([C@@H]2CNC(=O)C2)cc1OC1CCCC1
Cc1nc2nncn2c(NCc2ccc(Cl)cc2)c1C
COc1cc(OC)cc(C(=O)Oc2c(Sc3ccccc3)c(C)nn2C(C)(C)C)c1
CN(C)S(=O)(=O)c1ccc(C(=O)NCCSc2c(-c3ccc(Br)cc3)[nH]c3ccccc23)cc1
COc1ccc(-c2[nH]c3ccccc3c2SCCNC(=O)c2cc(OC)c(OC)c(OC)c2)cc1
Cc1oc(-c2cccc(Cl)c2)nc1CN1CCC(C(=O)NCCCN2CCN(c3ccc(F)cc3)CC2)CC1
